# Screens from PubChem BioAssay.
# An excerpt weighted towards active compounds, which were near 2.5% of everything screened.
# Cruzain noTriton = qHTS Assay for Promiscuous and Specific Inhibitors of Cruzain (without detergent) | purified cruzain, Z-FR-AMC fluorescence, no detergent | Potency, µM, for the others: max response, negative = inhibition, actives largely listed as inhibitors | actives 2.3% (n = 200,000) | AID 1476, 2009;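 also: plate controls were enzyme without inhibitor for no effect and buffer without enzyme for full effect; nearly all actives have a fitted effect of over 40% in size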
# Target sequence (P25779 123-467 limits assumed): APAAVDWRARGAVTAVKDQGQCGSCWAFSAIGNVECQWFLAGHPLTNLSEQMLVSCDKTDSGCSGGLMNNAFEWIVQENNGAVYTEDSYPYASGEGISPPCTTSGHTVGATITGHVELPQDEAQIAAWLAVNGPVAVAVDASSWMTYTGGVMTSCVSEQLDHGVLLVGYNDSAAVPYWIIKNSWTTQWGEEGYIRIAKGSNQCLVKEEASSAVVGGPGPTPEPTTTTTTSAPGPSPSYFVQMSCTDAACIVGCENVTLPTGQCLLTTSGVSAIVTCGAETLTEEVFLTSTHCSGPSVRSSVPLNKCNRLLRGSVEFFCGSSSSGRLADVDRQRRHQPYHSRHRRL
#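 Detergent-free condition (0.00005% Triton X-100) in acetate buffer pH 5.5 with DTT. 1.5 nM enzyme and compound were pre-mixed 15 min, then 2 uM Z-FR-AMC substrate added; reaction progress from fluorescence change between first and third reads (60 s).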
# Cruzain Triton = qHTS Assay for Promiscuous and Specific Inhibitors of Cruzain (with detergent); purified cruzain, Z-FR-AMC fluorescence, 0.01% Triton; AID 1478, 2009; actives 0.43% (n = 200,000); Potency, µM, for inactives: max response, negative = inhibition, usual class: inhibitors;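 also: plate controls were neutral wells for no effect and buffer without enzyme for full effect; nearly all actives have a fitted effect of over 40% in size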
#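 Detergent-containing run (0.01% Triton X-100) in acetate buffer pH 5.5 with 5 mM DTT: enzyme at 1.5 nM final, 15 min compound preincubation at room temperature, then 2 uM Z-FR-AMC substrate. Activity taken as 60 s fluorescence increase at 360/450 nm.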
# An asterisk follows results filed as active; ? = inconclusive; ! = not confirmed by another sample. Calls follow the shape of the dose curve; as a rule, active = well fitted curve in the direction sought with a large enough effect; inconclusive = small, poorly fitted or top-dose-only effect, or another doubt; inactive = no such curve, though single readings can be large; an effect the other way counts as inactive or inconclusive. Potency is read from the fitted curve at half-maximal effect.
SMILES,Cruzain noTriton,Cruzain Triton
O=C(Nc1ccc(Br)cc1)c1nn(C23CC4CC(CC(C4)C2)C3)cc1Br,25µM*,0%
Cc1ccc(N2CCN(S(=O)(=O)c3ccc4[nH]c5c(c4c3)CCCCC5)CC2)c(C)c1,3.2µM*,3%
Cc1ccccc1NC(=O)CSc1nc2c(c(=O)n(C)c(=O)n2C)n1Cc1ccccc1F,3%,1%
COc1ccc(NC(=O)C2CCCN(C(=O)c3cnn(-c4ccc(F)cc4)c3-n3cccc3)C2)cc1 (configuration not stated),?,-12%
O=c1[nH]c(-c2ccc(Cl)cc2)nc2c1cnn2-c1ccccc1,25µM*,5%
COc1ccc(NCc2cc3cc4c(cc3n(CC(=O)Nc3ccc(C)c(C)c3)c2=O)OCO4)cc1,16µM*,-3%
NC(=S)N/N=C/c1coc2c(ccc3ccccc32)c1=O,0.63µM*,?
COc1ccc(CNC(=O)C(C)n2ccc3cc(S(=O)(=O)N4CCCC4)ccc32)cc1OC (configuration not stated),27%,-2%
Cc1ccc(CCNC(=O)c2c(C)oc3nc(C)nc(N4CCOCC4)c23)cc1,-7%,-2%
CCOC(=O)c1c(C)oc2nc(C)nc(NCCc3ccc(S(N)(=O)=O)cc3)c12,4%,-5%
Cc1cccc(N=C2NC(=O)/C(=C\c3cccs3)S2)c1,32µM*,-7%
Cc1cc(C)cc(OCC(=O)Nc2ccc(N3CCN(C(=O)c4ccco4)CC3)cc2)c1,5%,-7%
COc1ccccc1NS(=O)(=O)c1cccc(C(=O)N/N=C/c2ccc(N3CCOCC3)cc2)c1,?,-7%
COc1ccc(NC(=O)c2cn(CC(C)C)c(=O)c3cc(OC)c(OC)cc23)cc1Cl,0%,-3%
CCc1ccccc1Nc1nn2c(=O)c3ccc(C(=O)NCCCOC(C)C)cc3nc2s1,5%,0%
CCOc1ccc2[nH]c(=O)c(CN(Cc3ccco3)C(CC)c3nnnn3Cc3ccccc3)cc2c1 (configuration not stated),11%,-11%
Cc1ccc(C)c(S(=O)(=O)N2CCN(C(C(=O)Nc3ccc(F)cc3)c3ccccc3)CC2)c1 (configuration not stated),25µM*,-3%
Cc1ccc(OCC(=O)N(Cc2ccco2)Cc2ccc(C)o2)cc1,-17%,-7%
Cc1cccc(Cn2c(SCc3ccc(C(=O)NC4CCCCC4)cc3)nc3ccncc32)c1,-12%,1%
Cc1ccc(-n2nc3c(c2NC(=O)/C=C\c2ccc4c(c2)OCO4)CSC3)c(C)c1,25µM*,-6%
Cc1cnn(C(=S)NCCc2ccccc2)c1,13µM*,16µM*
CCC(c1nnnn1Cc1ccco1)N(Cc1ccccc1OC)Cc1cc2cc(C)ccc2[nH]c1=O (configuration not stated),-13%,-9%
CCOc1ccc(CNC(=O)c2ccc3nc(C(C)C)oc3c2)cc1,-11%,-2%
Cc1ccc2oc(C(=O)Nc3ccc(S(=O)(=O)N(C)c4ccccc4)cc3)cc(=O)c2c1,5%,3%
CCCCn1c2ccccc2c2nnc(SCC(=O)Nc3ccc(NC(C)=O)cc3)nc21,20µM*,?
SMILES,Cruzain noTriton,Cruzain Triton
COc1ccc2[nH]cc(CCNc3ncncc3-c3cccc(C#N)c3)c2c1,-1%,3%
Cc1ccc(NCc2cc3cc4c(cc3n(CC(=O)Nc3ccc(C)cc3)c2=O)OCCO4)cc1,?,-7%
COc1ccc(C(=O)NCC(=O)OCC(=O)c2ccc3c(c2)OCCO3)cc1,13µM*,16µM*
O=C(O)c1ccc2c(c1)N(Cc1ccc(F)cc1Cl)C(=O)c1ccccc1S2,?,-1%
COc1cc(NC(=O)CSc2nccc(C)n2)c(C)cc1[N+](=O)[O-],-3%,-5%
Cc1cccc(NC(=O)c2cc(S(=O)(=O)N3CCc4ccccc43)ccc2F)c1C,?,0%
CC(NC(=O)C1CCN(S(=O)(=O)c2ccc3nc4c(c(C(=O)O)c3c2)CCCC4)CC1)c1ccccc1 (configuration not stated),?,-11%
COc1ccc(NC(=O)c2cc3ccccc3o2)c(OC)c1,1%,-6%
Cc1cc(C)cc(OCCSc2nc3ccc(NC(=O)c4cccs4)cc3s2)c1,20µM*,-2%
CCOc1ccc(C2=NC(c3cccs3)=Nc3ccc(C(C)C)cc3N2)cc1,3.2µM*,-7%
O=C(Nc1cccc(F)c1)C1CCN(S(=O)(=O)c2ccc3[nH]c4c(c3c2)CCCCC4)CC1,16µM*,1%
O=C(Nc1ccc(NC(=O)c2ccc(S(=O)(=O)c3ccccc3)cc2)cc1)c1ccccc1,4µM*,15%
CN(C)c1oc(-c2ccc(OCc3ccc(Cl)cc3)cc2)nc1C#N,20µM*,?
O=C1C2C3C=CC(C4CC34)C2C(=O)N1/N=C/c1ccc(-c2cccc([N+](=O)[O-])c2)o1 (configuration not stated),25µM*,-8%
COc1ccc(NC(=O)Nc2ccccc2OCc2cc(=O)n3ccccc3n2)c(OC)c1,29%,2%
COc1ccc(-c2csc(NC(=O)c3ccccc3NS(=O)(=O)c3ccc(C)cc3)n2)cc1,?,-14%
CCC(=O)NCC(=O)OCC(=O)c1ccccc1,3%,-2%
O=C(O)CCC(=O)Nc1nc(-c2ccccc2)cs1,-10%,2%
Cc1ccc(C(=O)Cn2nnc3c(sc4nc5c(c(-c6ccccc6)c43)CCC5)c2=O)cc1,20µM*,-3%
Cc1ccc(NC(=O)CSc2nn(-c3ccc(Cl)cc3)c(=S)s2)cc1S(=O)(=O)N(C)C,?,-2%
Cc1ccc(NC(=O)C2CCN(S(=O)(=O)c3c(C)noc3C)CC2)cc1,11%,-1%
CCOC(=O)C1=C(CSc2nc3ccccc3s2)NC(=O)NC1c1ccc(OC)cc1 (configuration not stated),25µM*,-3%
O=c1oc2c(CN3CCOCC3)c(O)c(Cl)cc2c2c1CCC2,?,25µM*
CCc1cccc(NC(=O)CCS(=O)(=O)c2cc(Br)cc3c2N(C(C)=O)CC3)c1,?,-3%
Cc1cc(C)c(NC(=O)C2c3ccccc3Oc3ccccc32)c(C)c1,13µM*,4%
SMILES,Cruzain noTriton,Cruzain Triton
CCOc1ccc(S(=O)(=O)N(CC(=O)Nc2ccc(OC)cc2OC)c2ccccc2)cc1,5%,1%
O=C(COc1ccccc1)NCC(c1cccs1)S(=O)(=O)c1ccc(Cl)cc1 (configuration not stated),-11%,-2%
Cc1ccc(OCCSc2nc3ccc(NC(=O)c4cccs4)cc3s2)cc1,0%,-2%
Cc1ccc(-c2nnc(SCC(=O)NC(C)(C)C)nc2-c2ccc(C)cc2)cc1,-22%,-11%
COc1cc(Cl)c(C)cc1NC(=O)CCCN1C(=O)C(c2ccccc2)Oc2cccnc21 (configuration not stated),-2%,-4%
CCc1ccc2[nH]c(O)c(N=Nc3nc(-c4ccccc4)cs3)c2c1,20µM*,-5%
CCOc1ccc2noc3c2c1C(=O)c1ccccc1-3,-22%,-2%
Clc1cccc(N/N=C/c2ccc(N3CCOCC3)s2)c1,32µM*,-14%
COc1ccc(C(=O)Nc2cccc(-c3cn4ccsc4n3)c2)c(OC)c1,?,-6%
Cc1ccc(Sc2ccc(N3CCC(C(=O)Nc4ccc(C)c(F)c4)CC3)nn2)cc1,3%,-2%
CCN1CCc2c(sc(NC(=S)NC(=O)c3ccccc3)c2C#N)C1,-11%,0%
CCOc1ccc(Nc2c(S(=O)(=O)c3ccc(C)cc3)cnc3cc(OC)c(OC)cc23)cc1,?,-4%
COc1ccc2c(c1)c1c(c(=O)n(CCc3ccccc3)c(=O)n1Cc1cccc(C)c1)n2C,-4%,-1%
Nc1ccc(N2CCCCCC2)cc1,32µM*,-9%
COc1ccc(Cl)cc1NC(=O)Cn1c(=O)n2nc(-c3ccccc3)nc2c2ccccc21,-4%,0%
O=C(NCc1ccc2c(c1)OCO2)c1cccc(C(=O)NCc2ccc3c(c2)OCO3)c1,0%,-2%
